Compounds with a hit are over-represented: about 3.4% of the library has one in this group of screens.
GPR151 ag – activators of human GPR151, primary screen, cell-based, PathHunter beta-arrestin, luminescence; G-protein coupled receptor 151 (Homo sapiens), Q8TDV0; actives 1% (n = 650,000); PathHunter beta-arrestin GPR151 cells; AID 1508602, 2020; activation, % at 11.2 µM; in the data active means activation above about 4.9%;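 further: 0% = median of compound wells and 100% = cells with positive control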
Target sequence (Q8TDV0 whole entry, looked up): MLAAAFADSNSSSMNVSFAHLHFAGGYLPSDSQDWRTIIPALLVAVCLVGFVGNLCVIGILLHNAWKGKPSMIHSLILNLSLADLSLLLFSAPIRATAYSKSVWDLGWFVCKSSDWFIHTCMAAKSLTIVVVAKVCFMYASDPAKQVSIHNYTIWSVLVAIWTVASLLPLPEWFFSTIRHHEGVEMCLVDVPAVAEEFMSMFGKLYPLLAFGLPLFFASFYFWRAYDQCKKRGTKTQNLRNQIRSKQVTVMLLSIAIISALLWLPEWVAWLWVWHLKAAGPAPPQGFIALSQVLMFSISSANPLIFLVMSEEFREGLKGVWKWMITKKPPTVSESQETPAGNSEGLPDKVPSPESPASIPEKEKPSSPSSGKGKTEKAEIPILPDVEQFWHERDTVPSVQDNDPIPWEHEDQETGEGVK
FBW7 activator – FBW7 E3 ligase activators, primary screen, biochemical, AlphaScreen, human; F-box/WD repeat-containing protein 7 (Homo sapiens), Q969H0; actives 0.13% (n = 650,000); normalized activity (activation), % at 26.1 µM; AlphaScreen FBW7–phospho-cyclin E peptide binding, activator screen; AID 1259310, 2017; in the data active means normalized activity above about 1.9%;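 further: purified mutant Fbw7 with reduced substrate affinity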
TEAD-YAP block – TEAD-YAP interaction inhibition, primary screen, TEAD-YAP interaction inhibitor project, luminescence, HEK-TIYL cells; TEAD-Gal4/YAP UAS-luciferase luminescence; inhibition, % at 9.12 µM; actives 1.4% (n = 640,000); AID 1259422, 2018; in the data active means inhibition above about 32%;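 further: 0% = median of test compound wells and 100% = reference inhibitor wells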
MITF primary – MITF inhibitors, primary screen, biochemical, AlphaScreen, human. Microphthalmia-associated transcription factor (Homo sapiens), O75030. AlphaScreen MITF homodimerization, bead proximity signal. inhibition, % at 2.6 µM. actives 0.91% (n = 650,000). AID 1259374, 2018; in the data active means inhibition above about 50%;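 further: 0% = vehicle wells with protein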
Numbers without * were called inactive; i = inactive; . = no result shown.

SMILES	GPR151 ag	FBW7 activator	TEAD-YAP block	MITF primary
Cc1ccc2oc(-c3ccc(N)cc3O)nc2c1	-0.9	-0.2	41.3*	-8.0
CCc1sc(C(=O)Nc2nc(C)cs2)cc1C	-0.9	-0.1	-34.8	3.1
CCN(CC)CC(=O)Nc1nc2ccc(OC)cc2s1	0.9	-0.2	-15.3	12.8
CCN(CC)S(=O)(=O)c1ccc2c(c1)c(=O)c(C(=O)N(C)CC(OC)OC)cn2C	0.1	0.0	6.3	11.0
Cc1cc(Nc2ccc(F)cc2F)n2nc(C)nc2n1	0.7	-0.2	-8.0	3.7
CCn1cc(C(=O)N2CCC(c3ccnc4nc(C(F)(F)F)nn34)CC2)c(C)n1	0.3	0.0	-4.8	12.2
Cc1ccc(/C=C2\SC(N3CCOCC3)=NC2=O)cc1	-0.5	0.0	-17.6	15.0
CC(=O)N(/N=C1\Sc2ccccc2C1=O)c1ccccc1[N+](=O)[O-]	-1.4	-0.4	59.0*	25.2
O=C(Nc1ccc2ccccc2c1)c1ccc(C2CCCCC2)cc1	1.0	0.0	33.6*	-1.7
CCCCCCCCCCCCCCCCOC[C@H](COP(=O)(O)OCC[N+](C)(C)C)OC(=O)CCC	4.5	.	.	-0.4
O=[N+]([O-])c1cc(-c2ccc(/C=N\n3cnnc3)o2)ccc1O	-2.6	-0.3	4.8	57.6*
Cc1cccc(CN2CCN(C3CCCCCC3)CC2)c1	0.1	0.3	-3.8	50.5
COc1ccc(NC(=O)c2ccc3c(=O)n(-c4ccc(F)cc4)c(=S)[nH]c3c2)cc1OC	-2.1	0.1	4.8	15.4
O=C(Nc1nc2c(s1)CCCC2)c1cc(F)c(F)c(F)c1F	3.4	0.0	47.8*	0.8
CCc1ccc2nc(SCC(=O)OC)c(C#N)cc2c1	0.7	0.0	-61.2	5.0
Cc1ccc(-c2nc3cc(N)ccc3o2)cc1	-7.5	0.1	54.1*	-3.3
Cc1ccc(-c2cc(-c3ccc(Cl)cc3)c(C#N)c(SCC(=O)C34CC5CC(CC(C5)C3)C4)n2)cc1	-0.4	0.0	-4.1	-11.9
CCOc1ccc(C(Nc2cc(C)ccn2)c2ccc3cccnc3c2O)cc1C (stereo not drawn)	0.3	-0.3	85.6*	8.4
CCSCCOC(=O)C1=C(C)NC2=C(C(=O)C(C(=O)OC)C(C)C2)C1c1ccc2c(c1)OCO2 (stereo not drawn)	1.2	0.6	8.0	5.1
O=C1NC(=S)N/C1=C\C=C\c1ccc([N+](=O)[O-])o1	2.1	-0.4	88.7*	77.8*
O=C(O)c1ccc(NC2=C/C(=N/S(=O)(=O)c3ccccc3)c3ccccc3C2=O)cc1	-3.0	-0.1	0.2	9.1
COc1cc(Nc2nc(Nc3ccccc3)c3ncn(-c4ccsc4)c3n2)cc(OC)c1OC	-1.7	-0.1	3.6	8.0
COc1cc(OC)cc(C2=NC3(CCCCC3)NC2=O)c1	0.9	2.1*	3.5	-8.2
CCCCN(CCCC)c1ncnc2c1sc1nc(N3CCOCC3)c3c(c12)CCCC3	0.8	0.2	7.2	-2.6
O=C1CSc2ccc(C(=O)NC3CCCc4ccccc43)cc2N1 (stereo not drawn)	-1.3	-0.1	58.2*	1.7
SMILES	GPR151 ag	FBW7 activator	TEAD-YAP block	MITF primary
COc1ccc(C(=O)Nc2noc3ccccc23)c(OC)c1	-9.8	-0.1	88.4*	-4.1
FC(F)(F)c1nnc2c3ccccc3c(N3CCN(c4cccc(Cl)c4)CC3)nn12	-0.9	0.7	-5.3	-6.3
O=C1C(Cl)=C(Nc2cccc(C(F)(F)F)c2)C(=O)N1Cc1ccccc1	-0.4	-0.1	74.9*	-8.7
CN=c1scc(-c2ccccc2F)n1/N=C/c1ccccc1	-7.5	-0.5	98.8*	18.0
COc1ccccc1NC(c1cccnc1)c1ccc2cccnc2c1O (stereo not drawn)	-0.5	-2.0	3.3	76.3*
COc1cc(Nc2cc(Nc3ccccn3)ncn2)cc(OC)c1OC	0.3	-0.2	-10.4	18.2
CCOC(=O)CS(=O)(=O)c1ccc(C(=O)N2CCN(c3cccc(C)c3C)CC2)cc1[N+](=O)[O-]	0.6	0.0	34.2*	-3.2
COc1ccc(Nc2nc(C)cc(NCc3cccc(C(F)(F)F)c3)n2)cn1	0.5	1.9*	29.3	5.8
O=C1CCCN1c1ccc(S(=O)(=O)Oc2ccc(Cl)cc2Cl)cc1	0.2	0.1	61.2*	-0.2
CCCn1c(=O)c2c(nc3n(-c4ccccc4C)c(C)cn23)n(C)c1=O	1.1	0.1	1.5	11.0
CCOCCCn1c(=S)[nH]c2cc(C(=O)N3CCN(Cc4ccc5c(c4)OCO5)CC3)ccc2c1=O	2.1	0.2	43.0*	5.5
COc1ccccc1NC(=O)CSc1nnc(-c2ccccn2)n1-c1ccccc1OC	1.8	0.0	42.2*	15.1
CCOc1ccccc1Nc1nncc(=O)[nH]1	-0.1	-0.1	11.2	-2.9
Cc1cccc(N2CCN(C(=O)c3cc(S(=O)(=O)N4CCCC4)cn3C)CC2)c1C	-0.7	0.0	57.5*	-12.4
c1coc(-c2nc3ccccn3c2Nc2ccc3c(c2)OCCO3)c1	-1.6	-0.3	41.4*	-3.6
COc1ccc(C(=O)NCC(=O)OCC(=O)NC(C)(C)C)cc1	2.2	0.0	-1.3	-6.9
CC1Cc2cc(-c3csc(NC(=O)Cc4cccs4)n3)ccc2N1S(C)(=O)=O (stereo not drawn)	-0.6	0.0	57.1*	-2.4
CC(=O)NC(c1ccccc1)c1cc(Cl)c2cccnc2c1O (stereo not drawn)	0.5	-0.3	75.6*	62.9*
O=C(O)CCc1nc(-c2ccc(Cl)cc2Cl)no1	1.0	-0.1	-3.8	1.2
CCNc1cc(C)nc(NCCNC(=O)Nc2cc(Cl)ccc2OC)n1	-0.7	-0.1	32.6*	1.6
CN(C)C(=O)c1ccc(C(=O)c2ccccc2)o1	-5.5	0.1	-68.0	-5.2
COc1ccccc1C(=O)Nc1ccc(Nc2cc(-n3ccnc3)ncn2)cc1	-0.1	-0.1	36.9*	1.2
COc1cccc2cc(-c3cn4ccc(C)cc4n3)c(=O)oc12	1.4	-0.1	-69.5	-1.9
CCCc1nnc(NC(=O)c2ccc(Cl)cc2[N+](=O)[O-])s1	-1.2	0.0	11.3	10.6
CC(C)c1ccc(C2C(C#N)=C(N)OC(N)=C2C#N)cc1	-0.4	-0.2	-2.0	-6.6
CCc1nnc(/N=C/c2c(C)[nH]n(-c3ccc(Br)cc3)c2=O)s1	-2.0	-0.5	7.3	8.8
Cc1cc(C)cc(OCCNC(=O)CCCCCN2C(=O)c3ccccc3C2=O)c1	-0.7	-0.1	-0.6	-3.0
CCC(C)Nc1ncnc2c1cnn2-c1ccc(Cl)cc1 (stereo not drawn)	-0.8	-0.1	37.0*	-2.4
CN(Cc1ccccc1)C1=CC(=[N+]2CCCC2)CC(C)(C)C1	1.4	-0.2	80.2*	-3.4
COc1ccc(C(=O)c2ccc(Cl)c([N+](=O)[O-])c2)cc1	0.1	-0.4	62.1*	5.2

Bioassay records from PubChem BioAssay.
